Experimental findings from PubChem BioAssay (NCI) are described below.

The nature of assay [1]: NCI Yeast Anticancer Drug Screen. Data for the rad50 strain (AID 155).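 Note: 0% = growth of vehicle-only cultures of the same strain.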 The note with it: S. cerevisiae rad50 strain growth inhibition, active compounds read high. The essentials: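 Readout: growth inhibition relative to vehicle-treated cultures. Compound exposure was carried out in a genetically defined yeast strain deficient in DNA damage repair.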
The nature of assay [2]: NCI Yeast Anticancer Drug Screen. Data for the mec2-1 strain (AID 157). The settings on record: S. cerevisiae mec2-1 strain, active compounds read high. The gist of the method: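 Mutant yeast (mec2-1) grown with compound; growth inhibition relative to vehicle control reported.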
Assay [3] in a line: NCI Yeast Anticancer Drug Screen. Data for the sgs1 mgt1 strain (AID 161).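 Note: 0% = growth of cultures given vehicle only.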 The settings on record: S. cerevisiae sgs1 mgt1 strain, active compounds read high. The gist of the method:
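This yeast growth screen uses a strain with defined DNA-repair lesions; compound-treated growth is compared with vehicle-treated growth.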

A short description of assay [4]: NCI Yeast Anticancer Drug Screen. Data for the cln2 rad14 strain (AID 165).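 Note: 0% = growth equal to vehicle treated cultures.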 The note with it: S. cerevisiae cln2 rad14 strain, active compounds read high. The gist of the method: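 Readout is yeast growth inhibition versus vehicle-treated controls, using a strain with cln2 and rad14 alterations exposed to compound.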
Assay [5] in a line: NCI Yeast Anticancer Drug Screen. Data for the bub3 strain (AID 167). The settings on record: S. cerevisiae bub3 mutant strain, active compounds read high. The gist of the method: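 Readout: yeast growth inhibition, expressed relative to vehicle-only wells. The test organism is a mutant strain from a panel with lesions in DNA repair or checkpoint genes.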
Assay [6] can be described thus: NCI Yeast Anticancer Drug Screen. Data for the mlh1 rad18 strain (AID 175). The settings on record: S. cerevisiae mlh1 rad18 strain growth inhibition, active compounds read high. The essentials:
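Genetically defined yeast (DNA repair-deficient) exposed to compounds; growth inhibition determined relative to vehicle.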

Setting [7] is: at 5.0 µM (retest, dose inferred, filed as 0.5).
Setting [8] is: at 50.0 µM (retest, dose inferred, filed as 5.0).

The structures appear in SMILES notation. About 79,000 compounds went through this panel and 15% of them were active in at least one assay; those are over-represented in the sample as a whole. Unmarked numbers belong to inactive results. Active and inactive are the calls of the source. Cut-off read from the data, not from the text of the source: active = growth inhibition above about 70%; inactive = the rest.

Take `CC(c1ccc2ccccc2c1)c1c(F)cccc1C(=O)O` (configuration not stated): the growth inhibition in assay [1] (setting [7]) was 2%; in assay [1] (setting [8]) it was 50%; in assay [1] (at 50.0 µM) it was 98.7% (active); in assay [2] (setting [7]), 0%; in assay [2] (setting [8]), 54%; in assay [2] (at 50.0 µM), 98.3% (active). The growth inhibition in assay [3] (setting [7]) was 0%; in assay [3] (setting [8]) it was 12%; in assay [3] (at 50.0 µM), 97.2% (active); in assay [4] (setting [7]) it was -4%; in assay [4] (setting [8]) it was 64%; in assay [4] (at 50.0 µM) it was 98.6% (active). Moreover, the growth inhibition is -9% in assay [5] (setting [7]); 41% in assay [5] (setting [8]); 97.6% (active) in assay [5] (at 50.0 µM); -16% in assay [6] (setting [7]); 61% in assay [6] (setting [8]); 98.5% (active) in assay [6] (at 50.0 µM).

As for `C=CCOC(=O)SC(=S)OCN(C)C`, the growth inhibition in assay [1] (setting [7]) was 3%; in assay [1] (setting [8]), 98% (active); in assay [1] (at 50.0 µM), 99.2% (active); in assay [2] (setting [7]) it was -3%; in assay [2] (setting [8]), 99% (active); in assay [2] (at 50.0 µM), 99.4% (active). For the same compound, the growth inhibition in assay [3] (setting [7]) was 1%; in assay [3] (setting [8]), 99% (active); in assay [3] (at 50.0 µM), 99.4% (active); in assay [4] (setting [7]), 4%; in assay [4] (setting [8]) it was 99% (active); in assay [4] (at 50.0 µM), 98.6% (active). The growth inhibition in assay [5] (setting [7]) is -1%; in assay [5] (setting [8]), 98% (active); in assay [5] (at 50.0 µM), 99.3% (active); in assay [6] (setting [7]), 1%; in assay [6] (setting [8]), 99% (active); in assay [6] (at 50.0 µM), 99.1% (active).

In the case of `CCCCCC(O)C(C)CO` (configuration not stated), the growth inhibition in assay [1] (setting [7]) was 1%; in assay [1] (setting [8]) it was -3%; in assay [1] (at 50.0 µM), 12.8%; in assay [2] (setting [7]), -2%; in assay [2] (setting [8]) it was -3%; in assay [2] (at 50.0 µM), -7.6%. The growth inhibition is -2% in assay [3] (setting [7]); -4% in assay [3] (setting [8]); -4.2% in assay [3] (at 50.0 µM); -7% in assay [4] (setting [7]); -4% in assay [4] (setting [8]); 42.9% in assay [4] (at 50.0 µM). The growth inhibition in assay [5] (setting [7]) was 0%; in assay [5] (setting [8]), -1%; in assay [5] (at 50.0 µM) it was 0.9%; in assay [6] (setting [7]) it was -1%; in assay [6] (setting [8]) it was -1%; in assay [6] (at 50.0 µM), 14.4%.

As to `CC(Cc1ccccc1)N1C(=O)C=CC1=O` (configuration not stated), the growth inhibition in assay [1] (setting [7]) is 45%; in assay [1] (setting [8]), 98% (active); in assay [1] (at 50.0 µM) it was 91.8% (active); in assay [2] (setting [7]), 92% (active); in assay [2] (setting [8]), 99% (active); in assay [2] (at 50.0 µM), 93.5% (active). Also, the growth inhibition in assay [3] (setting [7]) is 20%; in assay [3] (setting [8]), 50%; in assay [3] (at 50.0 µM) it was 93.8% (active); in assay [4] (setting [7]) it was 77% (active); in assay [4] (setting [8]), 98% (active); in assay [4] (at 50.0 µM), 91.5% (active). In addition, the growth inhibition in assay [5] (setting [7]) is 76% (active); in assay [5] (setting [8]) it was 99% (active); in assay [5] (at 50.0 µM), 92.2% (active); in assay [6] (setting [7]), 47%; in assay [6] (setting [8]), 98% (active); in assay [6] (at 50.0 µM) it was 91.8% (active).

Take `CC(C)(C)CCCC(C(=O)O)c1ccccc1` (configuration not stated): the growth inhibition in assay [1] (setting [7]) was 0%; in assay [1] (setting [8]), 50%; in assay [1] (at 50.0 µM), 82.6% (active); in assay [2] (setting [7]), -10%; in assay [2] (setting [8]), 54%; in assay [2] (at 50.0 µM) it was 75.8% (active). Further, the growth inhibition in assay [3] (setting [7]) is -2%; in assay [3] (setting [8]), 31%; in assay [3] (at 50.0 µM), 63%; in assay [4] (setting [7]), -10%; in assay [4] (setting [8]) it was 60%; in assay [4] (at 50.0 µM) it was 76.8% (active). The growth inhibition is -7% in assay [5] (setting [7]); 57% in assay [5] (setting [8]); 55.1% in assay [5] (at 50.0 µM); -7% in assay [6] (setting [7]); 49% in assay [6] (setting [8]); 85.1% (active) in assay [6] (at 50.0 µM).

On to `Cn1c(=S)c2[nH]c(SCc3ccncc3)nc2n(C)c1=O`, for which the growth inhibition in assay [1] (setting [7]) is -2%; in assay [1] (setting [8]), 7%; in assay [1] (at 50.0 µM), 47.2%; in assay [2] (setting [7]) it was 0%; in assay [2] (setting [8]) it was -1%; in assay [2] (at 50.0 µM), 59%. In addition, the growth inhibition in assay [3] (setting [7]) was -2%; in assay [3] (setting [8]), 53%; in assay [3] (at 50.0 µM) it was 64%; in assay [4] (setting [7]), -3%; in assay [4] (setting [8]), -12%; in assay [4] (at 50.0 µM), 17.8%. For the same compound, the growth inhibition in assay [5] (setting [7]) is -9%; in assay [5] (setting [8]), 2%; in assay [5] (at 50.0 µM) it was 56.4%; in assay [6] (setting [7]) it was -19%; in assay [6] (setting [8]), -6%; in assay [6] (at 50.0 µM), 78.1% (active).

For `CCC(CO)Nc1nc2cc(Br)ccc2c2ccc(Br)cc12` (configuration not stated), the growth inhibition in assay [1] (setting [7]) is 36%; in assay [1] (setting [8]), 92% (active); in assay [1] (at 50.0 µM), 92.6% (active); in assay [2] (setting [7]), 10%; in assay [2] (setting [8]) it was 96% (active); in assay [2] (at 50.0 µM) it was 95.5% (active). The growth inhibition in assay [3] (setting [7]) was 62%; in assay [3] (setting [8]) it was 93% (active); in assay [3] (at 50.0 µM) it was 96.2% (active); in assay [4] (setting [7]), 8%; in assay [4] (setting [8]), 93% (active); in assay [4] (at 50.0 µM), 93.8% (active). The growth inhibition was 47% in assay [5] (setting [7]); 94% (active) in assay [5] (setting [8]); 91.9% (active) in assay [5] (at 50.0 µM); 18% in assay [6] (setting [7]); 93% (active) in assay [6] (setting [8]); 95.8% (active) in assay [6] (at 50.0 µM).

As to `[O-][n+]1c2ccccc2cc2c1c1ccccc1n2O`, the growth inhibition is -1% in assay [1] (setting [7]); 1% in assay [1] (setting [8]); 20.1% in assay [1] (at 50.0 µM); 0% in assay [2] (setting [7]); 0% in assay [2] (setting [8]); 5.2% in assay [2] (at 50.0 µM). Also, the growth inhibition in assay [3] (setting [7]) was -7%; in assay [3] (setting [8]), -3%; in assay [3] (at 50.0 µM) it was 17.7%; in assay [4] (setting [7]), 4%; in assay [4] (setting [8]), 8%; in assay [4] (at 50.0 µM) it was 46.4%. Besides, the growth inhibition was 6% in assay [5] (setting [7]); 4% in assay [5] (setting [8]); 0.45% in assay [5] (at 50.0 µM); -4% in assay [6] (setting [7]); -5% in assay [6] (setting [8]); 13.9% in assay [6] (at 50.0 µM).

`CN(C)C(=S)/N=c1\ssc(=S)n1-c1ccccc1`: the growth inhibition in assay [1] (setting [7]) is 17%; in assay [1] (setting [8]), 100% (active); in assay [1] (at 50.0 µM) it was -13.9%; in assay [2] (setting [7]), 39%; in assay [2] (setting [8]), 99% (active); in assay [2] (at 50.0 µM) it was -8.8%. Also, the growth inhibition in assay [3] (setting [7]) is 50%; in assay [3] (setting [8]) it was 100% (active); in assay [3] (at 50.0 µM) it was -13.1%; in assay [4] (setting [7]), 38%; in assay [4] (setting [8]) it was 99% (active); in assay [4] (at 50.0 µM), -17.1%. For the same compound, the growth inhibition in assay [5] (setting [7]) was 46%; in assay [5] (setting [8]), 100% (active); in assay [5] (at 50.0 µM), -2.45%; in assay [6] (setting [7]) it was 23%; in assay [6] (setting [8]) it was 99% (active); in assay [6] (at 50.0 µM) it was 20.7%.
